From PubChem BioAssay (NCI) come the findings set out here.

Values joined by “and” are separate entries in the source; they are usually repeats but may differ in a detail not shown here. Identical values can stand only once. The panel holds about 83,000 compounds, 20% with a hit somewhere; the sample as a whole holds those more often.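 Note: values are percent growth. 100 is the growth of untreated cells, values between 100 and 0 indicate rising inhibition; between -100 and 0 indicates cell death.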 Active and inactive are the calls of the source. Rule for the calls: active = growth percent below 10; inactive = the rest.

The first assay relates to LOX IMVI melanoma. The assay is described as follows: NCI-60 one-dose screen, 48 h (100 = growth as untreated, 0 = no growth, -100 = all killed). The settings on record: 10 µM unless noted.
On to `CCN(CC)CCCC(C)Nc1ccnc2cc(Oc3ccccc3)ccc12` (configuration not stated), for which the growth is 22.2% (inactive) and 39.3% (inactive).
`CN1C(=O)C(N=Nc2ccc([N+](=O)[O-])cc2)SC1=S` (configuration not stated): the growth was 41.9% (inactive) and 51.5% (inactive).
As to `COc1ccccc1NC(=O)OCC#CCOC(=O)Nc1ccccc1OC`, the growth is 96.9% (inactive) and 100% (inactive).
With `O[C@H](c1cc(C(F)(F)F)nc2c(C(F)(F)F)cccc12)[C@@H]1CCCCN1`, the growth was 11.6% (inactive) and 7.96% (active).
As for `N#C/C(=C1C=C/C(=N/O)C(Br)=C/1)c1ccccc1`, the growth is 1.02% (active).
Take `CC1=C[C@H]2c3c(c(O)c(O)c4oc5cc(O)cc(O)c5c(=O)c34)[C@H](c3cc(O)c(O)c4oc5cc(O)cc(O)c5c(=O)c34)[C@H]2C(C)(C)C1`: the growth was -93.9% (active) and -100% (active).
`COc1ccc(/C(C#N)=C/c2ccccn2)cc1`: the growth is 99.7% (inactive) and 115% (inactive).
With `COc1ccc(Cn2c(NCCN=C(N)N)nc(=O)n(Cc3ccc(F)cc3)c2=O)cc1`, the growth is 96.2% (inactive).

The test system of the next assay is SK-MEL-28 melanoma. The description is as above. The settings on record: 10 µM unless noted.
As for `CC1CCCC(=O)O1` (configuration not stated), the growth is 99.5% (inactive) and 113% (inactive).
On to `Cc1ccc(S(=O)(=O)NCN2C(=O)c3ccccc3C2=O)cc1`, for which the growth was 111% (inactive).
Same read-out and setting: then `O=C(N/N=C/c1cccc2ccccc12)C1CC1`, with 111% (inactive) and 104% (inactive); and `CN(C)CCCNC1=C(Cl)C(=O)c2ccccc2C1=O`, with 83.2% (inactive) and 83.7% (inactive).
With `COc1ccc2nc(Cl)cc(C)c2c1`, the growth was 104% (inactive) and 118% (inactive).
`CN(C)c1ccc(C(=C2C=CC(=[N+](C)C)C=C2)c2ccccc2Cl)cc1`: the growth was -93.7% (active) and -96.8% (active).
`OCc1ccccn1`: the growth is 112% (inactive).
Same read-out and setting: for `Nc1ccccc1SC1CC(=O)N(c2cccc3ccccc23)C1=O` (configuration not stated) the value was 96.3% (inactive).
Regarding `CC(=O)Nc1cccc2c1CCCC2`, the growth is 104% (inactive) and 107% (inactive).
For the compound `CCN1CCN(CCNc2nccc(-c3c(-c4cccc(O)c4)nc4sccn34)n2)S1(=O)=O`, the growth is 23.7% (inactive) and 20.5% (inactive).
For the compound `NC(=O)c1ccccc1OCC(O)CO` (configuration not stated), the growth was 105% (inactive).
Same read-out and setting: then `Nc1ccccc1Nc1ccccc1`, with 109% (inactive) and 101% (inactive).
Regarding `N/C(=N\N=C\c1ccc2c(c1)OCO2)N/N=C\c1ccc2c(c1)OCO2`, the growth is 112% (inactive) and 45.6% (inactive).
With `N#C/C(=C/c1c(O)ccc2ccccc12)C(N)=O`, the growth is 110% (inactive).
`Oc1ccc(/C=C/c2ccccc2)cc1`: the growth is 97.5% (inactive) and 99.8% (inactive).
Turning to `COc1ccc2ccccc2c1/C=N/N1CCCCC1`, the growth is 96.5% (inactive).
Consider `O=C(Nc1cccc(-n2ccc3c(NC(=O)c4ccccc4)nccc32)c1)c1ccc(Cl)c(C(F)(F)F)c1`, for which the growth was -38.9% (active) and 79.8% (inactive).
`CCOc1ccc(Nc2c3ccccc3nc3ccccc23)cc1`: the growth was 106% (inactive) and 46.8% (inactive) and 66.1% (inactive).
Turning to `CCOc1ccc2cc(-c3nn(CC4CCN(C)CC4)c4ncnc(N)c34)ccc2c1`, the growth is 97.1% (inactive) and -58.3% (active).
Turning to `C[N+](C)(C)CN1C(=O)c2ccccc2C1=O`, the growth was 98.6% (inactive).
As for `S=C(S)N1CCCC1`, the growth is 95.1% (inactive) and 107% (inactive).
As to `O=C1C2=C(C(=O)c3ccccc31)C(O)(S(=O)(=O)O)C(O)(S(=O)(=O)O)C1N=CC=CC21` (configuration not stated), the growth is 89.2% (inactive) and 73% (inactive).
Still for that read-out and setting: for `Cc1cc(O)c2c(c1)C(=O)c1cc(O)cc(O)c1C2=O` the value was 87.7% (inactive); for `CCN(CC)CCC(CNc1ccnc2cc(Cl)ccc12)c1ccc(OC)cc1` (configuration not stated), -78.4% (active) and -54.7% (active).
Take `O=[N+]([O-])c1ccc2nc3c4ccccc4c4ccccc4c3nc2c1`: the growth was 113% (inactive).
`COc1cc2nc(N3CCC[C@@H](NC(=O)C4COc5ccccc5O4)C3)nc(N)c2cc1OC` (some centres not stated): the growth was 102% (inactive) and 98.7% (inactive).
As for `NC(=S)NN=C1CCC(C2CCCCC2)CC1` (configuration not stated), the growth is 91.5% (inactive) and 110% (inactive).
As to `CCOC(=O)c1sc(N)nc1-c1ccccc1`, the growth is 109% (inactive).
For the compound `Cc1ccc2nc3c(nc2c1)-c1cccc2cccc-3c12`, the growth is 102% (inactive).
